# Most compounds without a hit are left out; they make up all but 19% or so of the library.
# MARV entry inh = blocks Marburg virus binding to or entry into cells; Marburg virus pseudotyped entry inhibition, cell reporter; Potency, µM (doses to about 37.8 µM), inactives show at the highest dose activity change, negative = inhibition, usual class: inhibitors; 1.8% of 300,000 active; AID 540276; calls by dose curve; tested in HEK293 cells; note: potency is the fitted concentration of half-maximal effect; % is set by controls: 0 for no effect and ±100 for the full control effect
# Cycloheximide cs = counter-screen for Shiga toxin inhibitors: cycloheximide protein synthesis inhibition; cell reporter, cycloheximide protein synthesis inhibition counterscreen; max response, %; 12% of 300,000 active; AID 2314; in the data active = max response mostly above about 13%, no sharp cut-off; inactive = mostly below about 14%; note: read at 38.3 µM for the half of the compounds with a filed dose; 0% is about no effect
# Pf growth 96h = inhibits malaria parasite growth, 96 h. P. falciparum luciferase reporter growth, 96 h. Potency, µM (series often up to 28.7 µM), for inactives: at the highest dose activity change, negative = inhibition, usual class: inhibitors. 6.9% of 320,000 active; note: potency is the fitted concentration of half-maximal effect; % is set by controls: 0 for no effect and ±100 for the full control effect
#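 Parasite growth measured via integrated firefly luciferase reporter in P. falciparum. Infected erythrocytes at 2% hematocrit, 0.05% parasitemia final were treated 96 hours at 37 C under 5% CO2, and luminescence was read.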
# Shiga inhibitor = inhibitors of Shiga toxin in Vero cells; Vero cells, Shiga toxin protein synthesis inhibition reporter; inhibition, % at 38.7 µM; 9.2% of 290,000 active; AID 2315; in the data active = inhibition mostly above about 28%, no sharp cut-off; inactive = mostly below about 43%; note: 0% is about no effect
# LASV entry inh = blocks Lassa virus binding to or entry into cells. Potency, µM (highest dose often 37.9 µM), for the others: top-dose activity change, negative = inhibition, hits mostly inhibitors. 1.2% of 300,000 active. AID 540256. Lassa virus pseudotype entry inhibition, cell reporter; calls by dose curve; tested in HEK293 cells; note: potency is the fitted concentration of half-maximal effect; % is set by controls: 0 for no effect and ±100 for the full control effect; nearly all actives have a fitted effect of over 50% in size
# Pf growth 48h = P. falciparum growth inhibition at 48 hours (one generation); Potency, µM (doses to about 28.7 µM), for inactives: top-dose activity change, negative = inhibition, most hits filed as inhibitors; P. falciparum luciferase growth in erythrocytes, 48 h; 5.9% of 310,000 active; AID 504832; note: potency is the fitted concentration of half-maximal effect; % is set by controls: 0 for no effect and ±100 for the full control effect
#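 A one-generation exposure of luciferase-tagged malaria parasites in RPMI 1640/Albumax erythrocyte culture, 37 C and 5% CO2. Inhibition is inferred from decreased luminescence after adding detection reagent.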
# * marks the source's active call; other numbers are inactive results; ? = inconclusive; . = not tested or not shown; + = active, no number; [ ] = another dose, or the depositor's remark. Unless noted, calls come from the whole dose curve; as a rule, active = well fitted inhibition curve with a large enough effect; inconclusive = small, poorly fitted or top-dose-only effect, or another doubt; inactive = no such curve, though single readings can be large or run the other way.
SMILES,MARV entry inh,Cycloheximide cs,Pf growth 96h,Shiga inhibitor,LASV entry inh,Pf growth 48h
O=S(=O)(Nc1ccc(O)c(Sc2nc3ccccc3s2)c1)c1ccc(F)cc1,3%,9,-28%,-16,0%,-12%
CCOC(=O)c1ccc(NC(=O)c2nn(C)cc2Br)cc1,-6%,21,-23%,52,-4%,55%
Cc1cccc(C(=O)Nc2nnc(-c3ccco3)o2)c1,-21%,7,0%,-8,4%,-12%
COC(=O)c1ccccc1OC(=O)c1cc2ccccc2oc1=O,5%[46.1 µM],29*,35%,52*,19%[46.1 µM],1%
CCOc1ccc(C2C(C(N)=O)=C(C)Nc3nc(-c4cccc(Cl)c4)nn32)cc1OC (stereo not given),2%[46.1 µM],.,.,.,-14%[46.1 µM],.
Cc1[nH]n(C)c(=O)c1[N+](=O)[O-],.,-1,35%,-6,.,2%
Cc1ccc(C(=O)Nc2ccccc2C(N)=O)o1,6%,37*,.,106*,?,73%
CC(Sc1n[nH]c(-c2cccs2)n1)C(=O)N1CCCC1 (stereo not given),17%[46.1 µM],.,.,.,14%[46.1 µM],.
Nc1cc(F)ccc1N1CCCCCC1,1%[46.1 µM],12,144%,-10,1%[46.1 µM],1µM*
COc1nc(C)ccc1-c1noc(-c2ccccn2)n1,?,57*,-4%,144*,8.2µM*,164%
O=C(NC1CCCCC1)C(c1ccncc1)N(Cc1ccccc1)C(=O)c1ccc(-c2ccccc2)[nH]1 (stereo not given),?,-2,-3%,-13,?,?
O=C(NC1CCCC1)C1CC1c1ccccc1 (stereo not given),-5%,12,6%,1,14%,?
O=C1CCCCC1Sc1nnc(Nc2ccccc2)s1 (stereo not given),?,38*,71%,99*,?,248%
COc1cc(CNCc2ccccc2)cc(Cl)c1OC,?,3,-11%,-4,-18%[46.1 µM],-2%
CCOC(=O)COc1ccccc1C(=O)c1cnn(-c2ccccc2)c1,.,59*,41%,111*,.,.
O=C(Cc1ccc(Br)cc1)N/N=C/c1ccc(-c2cccc(C(=O)O)c2)o1,1%,31*,54%,102*,-16%,34%
CCOc1ccc(CNC(=O)c2cnc(SC)nc2CC)cc1,.,.,.,.,2%[46.1 µM],.
CCOC(=O)c1ccc(-c2ccc(/C=N/NC(=O)c3cncc(Br)c3)o2)cc1,-7%,13*,55%,40*,4%,?
NS(=O)(=O)c1ccc(CCNC(=O)COC(=O)/C=C/c2ccccc2Cl)cc1,-4%[46.1 µM],1,34%,14,11%,23%
O=C(Nc1ccc(S(=O)(=O)N2CCCCC2)cc1)C1CC(=O)N(c2ccccc2)C1 (stereo not given),-4%[46.1 µM],-4,?,-9,.,-23%
Cc1ccc(-c2csc(N3C(=N)SCC3=O)n2)cc1,2%[46.1 µM],36*,140%,42*,9%,232%
CC(C(=O)NC1CCCC1)N(C(=O)Cn1nnc(-c2ccc(F)cc2)n1)c1ccccc1F (stereo not given),8.2µM*,-6,?,-6,?,?
Cc1cc(C(=O)N/N=C/c2ccc(-c3cccc(Cl)c3Cl)o2)n[nH]1,-9%,-3,196%,-7,-29%,-26%
COc1ccc(CNc2nc3ccccc3n2Cc2ccccc2)cc1OC,?,-5,-7%,-10,?,1%
Cc1cc(CN(C)C(=O)c2ccc(OC3CCN(CCc4ccccc4)CC3)cc2)on1,3.2µM*,-6,?,-18,24%[46.1 µM],?
SMILES,MARV entry inh,Cycloheximide cs,Pf growth 96h,Shiga inhibitor,LASV entry inh,Pf growth 48h
Clc1ccc(CCNc2ncnc3nc[nH]c23)cc1,?,14,?,30,-3%,-4%
CN1CCN(c2ccc(S(=O)(=O)N3CCOCC3)cc2NC(=O)COc2ccc(F)cc2Cl)CC1,?,-3,13µM*,-12,10%,?
Cn1ncc(Cl)c1C(=O)Nc1nc2ccc(Cl)cc2s1,-42%,66*,8%,56*,?,137%
O=C1C[C@@H](c2ccc(O[C@@H]3O[C@H](CO)[C@@H](O)[C@H](O)[C@H]3O)cc2)Oc2cc(O)ccc21,?,20*,-13%,+,1%,3%
Cc1ccncc1C(N)=O,.,-2,3%,-9,.,43%
CCC(=O)Nc1nc2ccc3nc(C)sc3c2s1,.,55*,?,62*,.,?
CN(C)/C=C/C(=O)c1ccc(Br)cc1,-8%[46.1 µM],26*,0%,61*,25%[46.1 µM],27%
COC(=O)C1=C(C)N(Cc2ccccc2)C(=NCc2cccc(C(F)(F)F)c2)N[C@H]1c1cccc(F)c1,.,-12,?,-17,.,6.6µM*
Cc1cc(C)nc(N/N=C/c2ccc(N3CCOCC3)cc2)n1,-19%,-4,24%,2,19%,1%
C/C=C/c1ccc(Oc2nnnn2-c2ccc(C(=O)O)cc2)c(OC)c1,8%,-2,0%,-5,?,-14%
CC1=C(C(=O)Nc2ccc(F)cc2)C(c2cccc(C)c2)n2nc(CCCO)nc2N1 (stereo not given),.,-5,6.6µM*,-17,.,-3%
CNc1nc(Nc2ccc(C)c(Cl)c2)c2cnn(C)c2n1,.,12,0%,-4,.,2%
Cc1ccc(N(C)C(=O)c2ccc(CNc3c(N4CCC(C)CC4)c(=O)c3=O)cc2)cc1,-22%[46.1 µM],0,?,-2,1%,9.3µM*
CS(=O)(=O)c1ccc(Sc2nc3ccccc3s2)c([N+](=O)[O-])c1,11µM*,9,?,-6,?,13µM*
O=C(O)c1cccc(S(=O)(=O)Nc2cc(Cl)ccc2Cl)c1,.,-2,1%,-8,.,23%
CCCCN(CC)CCCNC(=S)Nc1ccc2nc(N3CCN(C)CC3)cc(C)c2c1,2.5µM*,-2,-1%,21,?,?
CC(C)(C)c1ccc(C(=O)Nc2ccc(O)c3c(=O)cc(-c4ccccc4Cl)oc23)cc1,.,4,?,33,.,?
CC(=O)C1=NN(c2ccc(Cl)cc2)C(c2ccc3c(c2)OCO3)N(C(C)=O)N1C (stereo not given),.,2,12µM*,8,.,12µM*
CC1(C)OC(=O)C(=CNn2cnc3ccccc3c2=O)C(=O)O1,3%,32*,37%,29,16%,39%
Oc1ccc(Cl)cc1Sc1cc(Cl)ccc1O,?,.,13µM*,.,?,?
CCOC(=O)c1ccc(NC(=S)N2CCN(Cc3ccccc3)CC2)cc1,?,1,?,-3,-4%,-9%
COc1ccc(C(=O)N/N=C/c2ccc(N3CCOCC3)o2)cc1OC,-21%[46.1 µM],7,-1%,-7,9%[46.1 µM],3%
